# Source: the supplement of paper PMC10849652
# Targets with a hit are over-represented here; the source holds about 8,800 in all. About 0.5% of all pairs of compound and target were hits. Unmarked numbers belong to inactive results.
# Tests used:
# Test in all cases: log2 fold change, soluble protein after heating vs DMSO (PISA); higher = thermal stabilisation; K562 lysate, 10 uM; active = over 0.2 and 3.5 SD of the protein, either way, in both replicates (recomputed)
# vemurafenib = compound: CCCS(=O)(=O)Nc1ccc(F)c(C(=O)c2c[nH]c3ncc(-c4ccc(Cl)cc4)cc23)c1F [vemurafenib]
# Procedure, shortened: (§1)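 Values give the log-two fold change in thermal stability against solvent controls, from duplicates. Crude K562 extract at 1 mg/mL protein, made by dounce homogenisation in PBS pH 7.4 with 1 mM MgCl2, was treated with 10 μM compound for 30 min. After 3 min heating across 48°C-58°C, aliquots were pooled, adjusted to 0.5% NP-40 at 4°C and centrifuged at 21,000xg for 90 min. The supernatant was measured by TMTpro 16plex LC-MS/MS with channel sums equalised.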
# [1] = compound: CCCS(=O)(=O)Nc1ccc(F)c(C(=O)c2c[nH]c3ncc(Cl)cc23)c1F
# Procedure, shortened: as §1
# barasertib = compound: CCN(CCCOc1ccc2c(Nc3cc(CC(=O)Nc4cccc(F)c4)[nH]n3)ncnc2c1)CCOP(=O)(O)O [barasertib]
# Procedure, shortened: as §1
# [2] = compound: CC[C@@H]1C(=O)N(C)c2cnc(Nc3ccc(C(=O)NC4CCN(C)CC4)cc3OC)nc2N1C1CCCC1
# Procedure, shortened: as §1
# volasertib = compound: CC[C@@H]1C(=O)N(C)c2cnc(Nc3ccc(C(=O)N[C@H]4CC[C@H](N5CCN(CC6CC6)CC5)CC4)cc3OC)nc2N1C(C)C [volasertib]
# Procedure, shortened: as §1
# [3] = compound: CCn1c(C(=O)N(C2CC2)C2CC2)cc2c3c(ncn3C)c(Nc3cc(C)n(C)n3)nc21
# Procedure, shortened: as §1
# [4] = compound: CCn1cc(-c2ccnc3[nH]c(-c4cccc(CN(C)C)c4)cc23)c(-c2ccc(NC(=O)N(C)C)cc2)n1
# Procedure, shortened: as §1
# [5] = compound: CN1CCC(CNc2ccc3ncc(-c4cccc(OC(F)(F)F)c4)n3n2)CC1
# Procedure, shortened: as §1
# saracatinib = compound: CN1CCN(CCOc2cc(OC3CCOCC3)c3c(Nc4c(Cl)ccc5c4OCO5)ncnc3c2)CC1 [saracatinib]
# Procedure, shortened: as §1
# sotrastaurin = compound: CN1CCN(c2nc(C3=C(c4c[nH]c5ccccc45)C(=O)NC3=O)c3ccccc3n2)CC1 [sotrastaurin]
# Procedure, shortened: as §1
# alvocidib = compound: CN1CC[C@H](c2c(O)cc(O)c3c(=O)cc(-c4ccccc4Cl)oc23)[C@H](O)C1 [alvocidib]
# Procedure, shortened: as §1
# Tubastatin A = compound: CN1CCc2c(c3ccccc3n2Cc2ccc(C(=O)NO)cc2)C1 [Tubastatin A]
# Procedure, shortened: as §1
# [6] = compound: CNC(=O)C1=CC=CC=C1NC2=NC(=NC=C2Cl)NC3=C(C=C(C=C3)N4CCOCC4)OC
# Procedure, shortened: as §1
# defactinib = compound: CNC(=O)c1ccc(Nc2ncc(C(F)(F)F)c(NCc3nccnc3N(C)S(C)(=O)=O)n2)cc1 [defactinib]
# Procedure, shortened: as §1
# [7] = compound: CNc1nc(-c2ccc3c(N)n[nH]c3c2)cc(N2C[C@@H](C(=O)NC3CCCCC3)CC[C@H]2C)n1
# Procedure, shortened: as §1
# encorafenib = compound: COC(=O)N[C@@H](C)CNc1nccc(-c2cn(C(C)C)nc2-c2cc(Cl)cc(NS(C)(=O)=O)c2F)n1 [encorafenib]
# Procedure, shortened: as §1
# [8] = compound: COC(=O)[C@H](CCSC)NC(=O)C1=C(C=C(C=C1)NC[C@H](CS)N)C2=CC=CC=C2
# Procedure, shortened: as §1
# alisertib = compound: COc1cc(Nc2ncc3c(n2)-c2ccc(Cl)cc2C(c2c(F)cccc2OC)=NC3)ccc1C(=O)O [alisertib]
# Procedure, shortened: as §1
# [9] = compound: COc1cc2nc(-c3cc(F)ccc3O)nc(N[C@@H]3CNC[C@H]3C(C)(C)O)c2cc1OC
# Procedure, shortened: as §1
# gefitinib = compound: COc1cc2ncnc(Nc3ccc(F)c(Cl)c3)c2cc1OCCCN1CCOCC1 [gefitinib]
# Procedure, shortened: as §1
# Sequence of UniProt O95071 (O95071 whole entry, looked up): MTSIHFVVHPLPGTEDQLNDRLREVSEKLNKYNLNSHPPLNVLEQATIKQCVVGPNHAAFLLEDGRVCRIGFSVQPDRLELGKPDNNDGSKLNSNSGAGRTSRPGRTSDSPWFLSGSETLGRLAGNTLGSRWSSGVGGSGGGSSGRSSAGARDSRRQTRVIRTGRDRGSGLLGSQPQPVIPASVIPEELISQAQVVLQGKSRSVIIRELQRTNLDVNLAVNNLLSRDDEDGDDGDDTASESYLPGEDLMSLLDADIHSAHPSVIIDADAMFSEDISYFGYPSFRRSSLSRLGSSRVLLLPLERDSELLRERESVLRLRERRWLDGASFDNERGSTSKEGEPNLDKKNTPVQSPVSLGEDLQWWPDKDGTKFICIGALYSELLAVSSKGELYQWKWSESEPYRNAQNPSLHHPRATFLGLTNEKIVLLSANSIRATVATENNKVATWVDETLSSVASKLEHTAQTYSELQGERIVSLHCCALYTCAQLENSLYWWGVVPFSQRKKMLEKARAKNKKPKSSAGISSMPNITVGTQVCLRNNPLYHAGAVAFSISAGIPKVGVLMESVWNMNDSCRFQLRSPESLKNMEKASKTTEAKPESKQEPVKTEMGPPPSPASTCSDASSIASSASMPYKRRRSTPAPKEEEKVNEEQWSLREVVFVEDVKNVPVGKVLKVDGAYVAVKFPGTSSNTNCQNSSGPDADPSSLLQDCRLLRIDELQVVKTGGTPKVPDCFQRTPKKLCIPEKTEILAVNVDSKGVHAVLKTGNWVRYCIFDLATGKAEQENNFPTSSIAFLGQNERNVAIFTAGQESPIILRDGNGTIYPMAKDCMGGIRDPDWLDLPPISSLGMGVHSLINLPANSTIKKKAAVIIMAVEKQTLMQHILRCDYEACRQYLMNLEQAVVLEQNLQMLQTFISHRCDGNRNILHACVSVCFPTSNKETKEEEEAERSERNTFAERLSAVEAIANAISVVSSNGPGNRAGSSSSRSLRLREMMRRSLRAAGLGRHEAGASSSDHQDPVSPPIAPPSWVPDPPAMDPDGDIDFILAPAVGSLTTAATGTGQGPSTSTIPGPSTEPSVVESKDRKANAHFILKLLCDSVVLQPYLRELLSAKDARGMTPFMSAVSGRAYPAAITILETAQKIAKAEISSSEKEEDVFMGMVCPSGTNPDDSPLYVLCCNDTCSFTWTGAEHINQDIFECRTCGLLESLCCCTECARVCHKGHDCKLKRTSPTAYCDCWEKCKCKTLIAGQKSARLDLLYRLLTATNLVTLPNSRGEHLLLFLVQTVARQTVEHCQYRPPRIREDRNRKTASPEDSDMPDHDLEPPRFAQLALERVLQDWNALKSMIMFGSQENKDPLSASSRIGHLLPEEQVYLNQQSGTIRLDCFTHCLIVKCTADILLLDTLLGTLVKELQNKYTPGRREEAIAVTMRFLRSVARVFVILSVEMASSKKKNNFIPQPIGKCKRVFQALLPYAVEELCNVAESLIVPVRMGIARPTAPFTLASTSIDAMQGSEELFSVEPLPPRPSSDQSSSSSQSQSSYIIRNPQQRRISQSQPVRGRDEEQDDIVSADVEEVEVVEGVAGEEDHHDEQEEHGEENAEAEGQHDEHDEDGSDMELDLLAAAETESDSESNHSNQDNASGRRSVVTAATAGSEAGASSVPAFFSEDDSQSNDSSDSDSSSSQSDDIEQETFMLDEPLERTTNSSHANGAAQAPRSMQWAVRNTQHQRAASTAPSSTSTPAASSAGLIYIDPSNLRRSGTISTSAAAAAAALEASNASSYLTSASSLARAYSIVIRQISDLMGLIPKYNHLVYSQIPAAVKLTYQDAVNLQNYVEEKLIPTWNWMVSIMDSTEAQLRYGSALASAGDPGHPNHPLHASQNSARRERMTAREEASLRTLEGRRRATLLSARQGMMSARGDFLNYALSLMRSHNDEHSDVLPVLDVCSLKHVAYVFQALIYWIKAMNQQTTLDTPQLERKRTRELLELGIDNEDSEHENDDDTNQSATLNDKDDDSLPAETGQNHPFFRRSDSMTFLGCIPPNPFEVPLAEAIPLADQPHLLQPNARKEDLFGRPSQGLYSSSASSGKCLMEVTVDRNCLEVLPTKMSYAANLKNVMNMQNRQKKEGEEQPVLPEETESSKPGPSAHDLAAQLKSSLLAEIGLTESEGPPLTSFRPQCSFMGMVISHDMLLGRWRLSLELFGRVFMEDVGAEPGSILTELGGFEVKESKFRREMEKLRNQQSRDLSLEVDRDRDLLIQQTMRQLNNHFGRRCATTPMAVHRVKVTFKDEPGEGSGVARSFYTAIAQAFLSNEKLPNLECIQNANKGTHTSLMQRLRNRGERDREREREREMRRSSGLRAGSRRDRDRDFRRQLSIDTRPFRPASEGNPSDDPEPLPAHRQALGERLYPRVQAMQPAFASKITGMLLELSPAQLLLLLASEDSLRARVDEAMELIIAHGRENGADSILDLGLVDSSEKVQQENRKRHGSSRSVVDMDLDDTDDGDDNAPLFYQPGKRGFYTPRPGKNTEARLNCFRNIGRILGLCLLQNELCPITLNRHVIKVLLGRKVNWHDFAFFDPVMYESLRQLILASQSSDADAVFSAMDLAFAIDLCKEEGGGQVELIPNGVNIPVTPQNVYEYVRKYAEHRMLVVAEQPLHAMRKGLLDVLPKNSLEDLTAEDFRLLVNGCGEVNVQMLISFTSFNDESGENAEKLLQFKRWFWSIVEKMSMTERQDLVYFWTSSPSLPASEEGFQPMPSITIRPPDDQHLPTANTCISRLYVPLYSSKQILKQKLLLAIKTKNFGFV
# Sequence of UniProt P06753 (P06753 whole entry, looked up): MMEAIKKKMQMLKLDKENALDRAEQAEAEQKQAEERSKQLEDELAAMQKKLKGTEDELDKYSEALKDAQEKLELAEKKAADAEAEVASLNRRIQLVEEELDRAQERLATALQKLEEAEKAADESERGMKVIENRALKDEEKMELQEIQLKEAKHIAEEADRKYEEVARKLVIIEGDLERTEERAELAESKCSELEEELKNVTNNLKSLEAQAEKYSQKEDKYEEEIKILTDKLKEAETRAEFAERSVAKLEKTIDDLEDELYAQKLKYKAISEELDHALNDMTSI
# Sequence of UniProt Q12815 (Q12815 whole entry, looked up): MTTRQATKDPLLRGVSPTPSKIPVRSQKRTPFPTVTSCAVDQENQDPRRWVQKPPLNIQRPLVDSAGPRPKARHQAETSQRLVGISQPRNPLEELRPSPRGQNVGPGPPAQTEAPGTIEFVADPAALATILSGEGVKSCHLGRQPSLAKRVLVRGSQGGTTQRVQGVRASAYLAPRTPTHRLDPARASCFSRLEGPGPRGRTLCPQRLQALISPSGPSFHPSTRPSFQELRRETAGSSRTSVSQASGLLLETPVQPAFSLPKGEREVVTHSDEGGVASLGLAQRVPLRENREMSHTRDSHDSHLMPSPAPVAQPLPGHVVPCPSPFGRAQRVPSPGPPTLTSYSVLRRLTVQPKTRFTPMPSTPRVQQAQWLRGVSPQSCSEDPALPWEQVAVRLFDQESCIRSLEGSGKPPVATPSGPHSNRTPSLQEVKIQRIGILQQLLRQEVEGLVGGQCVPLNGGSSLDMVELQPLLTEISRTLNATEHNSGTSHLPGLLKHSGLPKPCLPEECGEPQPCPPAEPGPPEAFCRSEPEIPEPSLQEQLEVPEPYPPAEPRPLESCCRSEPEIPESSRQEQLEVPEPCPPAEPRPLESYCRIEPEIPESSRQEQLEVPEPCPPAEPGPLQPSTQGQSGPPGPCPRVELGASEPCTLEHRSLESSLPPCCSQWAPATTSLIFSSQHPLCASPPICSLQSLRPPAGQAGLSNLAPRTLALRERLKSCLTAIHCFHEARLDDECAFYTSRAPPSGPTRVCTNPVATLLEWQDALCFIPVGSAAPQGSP
# Sequence of UniProt Q5BVD1 (Q5BVD1 whole entry, looked up): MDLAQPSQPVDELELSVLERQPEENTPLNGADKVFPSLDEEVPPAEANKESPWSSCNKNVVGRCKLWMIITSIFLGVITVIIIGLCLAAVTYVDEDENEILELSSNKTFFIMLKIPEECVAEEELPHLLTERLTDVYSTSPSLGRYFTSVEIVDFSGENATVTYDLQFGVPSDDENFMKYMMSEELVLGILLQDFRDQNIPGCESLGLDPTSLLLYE
# Sequence of UniProt Q04726 (Q04726 whole entry, looked up): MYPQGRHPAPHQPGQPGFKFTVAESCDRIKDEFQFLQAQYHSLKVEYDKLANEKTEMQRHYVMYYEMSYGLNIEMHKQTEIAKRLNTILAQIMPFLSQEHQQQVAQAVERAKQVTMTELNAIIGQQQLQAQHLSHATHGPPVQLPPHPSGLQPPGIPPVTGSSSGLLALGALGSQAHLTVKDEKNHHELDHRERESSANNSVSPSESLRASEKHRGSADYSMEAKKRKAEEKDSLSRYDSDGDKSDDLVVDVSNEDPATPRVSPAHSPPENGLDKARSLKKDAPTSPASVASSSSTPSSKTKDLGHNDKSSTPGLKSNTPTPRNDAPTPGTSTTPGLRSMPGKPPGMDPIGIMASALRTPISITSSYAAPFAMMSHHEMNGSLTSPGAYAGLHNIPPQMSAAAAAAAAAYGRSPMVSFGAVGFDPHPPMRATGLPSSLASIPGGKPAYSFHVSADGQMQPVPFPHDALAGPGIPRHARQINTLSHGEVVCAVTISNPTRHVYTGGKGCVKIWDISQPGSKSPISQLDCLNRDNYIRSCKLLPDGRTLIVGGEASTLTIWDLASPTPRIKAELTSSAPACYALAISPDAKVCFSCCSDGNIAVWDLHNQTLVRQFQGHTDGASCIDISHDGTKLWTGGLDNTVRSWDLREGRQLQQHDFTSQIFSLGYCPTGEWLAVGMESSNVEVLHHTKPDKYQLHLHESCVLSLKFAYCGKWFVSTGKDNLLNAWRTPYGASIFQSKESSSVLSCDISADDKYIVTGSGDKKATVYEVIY
Target,log2 fold change (vemurafenib),log2 fold change [1],log2 fold change (barasertib),log2 fold change [2],log2 fold change (volasertib),log2 fold change [3],log2 fold change [4],log2 fold change [5],log2 fold change (saracatinib),log2 fold change (sotrastaurin),log2 fold change (alvocidib),log2 fold change (Tubastatin A),log2 fold change [6],log2 fold change (defactinib),log2 fold change [7],log2 fold change (encorafenib),log2 fold change [8],log2 fold change (alisertib),log2 fold change [9],log2 fold change (gefitinib)
TPM3 isoform 2 (UniProt P06753),-0.052,-0.024,-0.016,-0.07,0.007,0.026,0.196,-0.179,-0.009,0.025,0.03,0.033,-0.012,0,-0.144,0,-0.071,0,-0.024,0.059
TROAP (UniProt Q12815),0.113,0.146,0.053,0.063,0.31,0.043,-0.03,0.042,0.014,0.002,-0.042,-0.043,0.022,0.021,0.076,-0.193,0.217,-0.09,-0.171,-0.015
UBR5 (UniProt O95071),0.004,0.035,0.045,0.006,-0.031,0.01,-0.029,0.003,0.019,-0.005,-0.011,-0.084,0.002,0.016,0,0.025,-0.044,-0.028,-0.005,0.014
TRIM44 (UniProt Q96DX7),-0.085,0.095,0.066,-0.075,-0.014,0.003,0.146,-0.031,0.023,0.044,0,-0.013,0.057,-0.045,0.04,-0.047,-0.034,0.041,-0.121,0.088
TTMP isoform 3 (UniProt Q5BVD1),0.227,0.029,-0.025,0.122,0.031,-0.182,-0.88 (active),0.316,0.012,-0.029,-0.347,0.24,-0.105,-0.088,0.36,-0.06,0.06,0.119,0.129,0.02
TUBGCP2 isoform 4 (UniProt Q9BSJ2),0.02,0.01,0.027,0.001,-0.049,0.021,0.078,-0.064,-0.035,0,-0.007,-0.008,0.053,0.032,0.003,0.045,-0.026,0.021,0.017,-0.018
TLE3 isoform 4 (UniProt Q04726),0.009,0.01,0.005,0.065,0.021,0.027,-0.001,0.01,0.017,-0.017,0.023,0.002,-0.013,0.004,0.024,0.014,-0.019,-0.016,0.002,-0.037
TRIM65 (UniProt Q6PJ69),0.025,0.085,0.013,0.026,-0.076,0,-0.056,0.008,-0.022,0.022,-0.11,0.025,-0.044,0.024,-0.014,-0.002,0.089,-0.02,0.023,0.003
